We go through 40 compounds from PubChem BioAssay (Tox21).

Values without a mark were called inactive. Active and inactive are the calls of the source. Calls follow the shape of the dose curve; as a rule, active = well fitted curve in the direction sought with a large enough effect in the repeat runs; inconclusive = weak or mixed curves; inactive = flat fitted curve, though single readings scatter.
% is scaled to controls: 0 for no effect and ±100 for the full control effect.

The nature of the test: qHTS assay to test for compound auto fluorescence at 535 nm (green) in HEK293 cell free culture (AID 720682). The conditions noted are these: cell-free medium, green autofluorescence 485/535 nm, stronger effect = higher value; series mostly up to 91.3 µM. An excerpt:
U.S. Tox21 Program National Center for Advancing Translational Sciences [NCATS] NIH Chemical Genomics Center [NCGC] U.S. Environmental Protection Agency [EPA] National Institutes of Environmental Health Sciences [NIEHS] National Toxicology Program [NTP] U.S. Food and Drug Administration [FDA] Tox21 Assay Overview: Compound auto fluorescence often interferes with screening of the compound library against various biological targets and signaling pathways. Some of these compounds may have fluorophoric properties. Such properties may interfere with the assay outputs resulting in false positives and/or negatives. To decrease such complications and ensure the compound activities are relevant in terms of biological response, the Tox21 10K compound library was screened for auto fluorescence. From the fluorophores used as reporter signals in our screening assays, the auto fluorescence equivalencies of compounds against three fluorophores have been evaluated: Triamterene, Fluorescein and Rose Bengal sodium for blue, green and red fluorescence, respectively. The fluorescence intensities were measured using Excitation/Emission wavelengths at 405/460nm, 485/535nm and 540/590nm for blue, green and red labels, respectively. This assay includes the green fluorescence data.
Tox21 Assay Protocol Summary: 5 uL of culture medium (DMEM containing 10% FBS) per well was dispensed into black wall/clear bottom 1536-well plates using a Multidrop Combi Dispenser (ThermoFisher Scientific, Waltham, MA). After 23 nL compound or DMSO vehicle was transferred into assay plate by a pintool work station (Kalypsys, San Diego, CA), fluorescence intensities in the assay plates were measured by an Envision (PerkinElmer, Shelton, CT) plate reader using three labels for measuring blue, green and red fluorescence at […] 460, 535 and 590nm respectively.
In general terms: In qHTS, concentration-response curves come from the screen itself.
Take `C=C(C)[C@@H]1CC[C@@H](C)C[C@@H]1O`: the compound was called inactive.

`CCC(CO)CO`: the call was inactive.

On to `CCOC(=O)CC(CC(=O)OCC)(OC(C)=O)C(=O)OCC`, for which the outcome was inactive.

Take `NC(=O)NC(=O)Cc1ccccc1`: the result was inactive.

With `CCCCCCCCCCCCOC(C)=O`, the compound was called inactive.

`CN(C)CCOCCN(C)CCO`: the result was inactive.

Regarding `CCOC(=O)C(C)(C)C`, the compound was classed as inactive.

Consider `CC(C)COC(=O)/C=C/c1ccccc1`, for which the result was inactive.

On to `C[C@H](CCC(=O)O)[C@H]1CC[C@H]2[C@@H]3[C@H](O)C[C@@H]4C[C@H](O)CC[C@]4(C)[C@H]3C[C@H](O)[C@]12C`, for which the outcome was inactive.

On to `CC(C)COC(=O)CC(C(=O)OCC(C)C)S(=O)(=O)O` (stereo not given), for which the call was inactive.

For `CCCCC(C)C(=O)O` (stereo not given), the compound was classed as inactive.

Consider `C1=CCC(c2ccccc2)CC1` (stereo not given), for which the compound was called inactive.

Turning to `C=CCOc1c(Br)cc(C(C)(C)c2cc(Br)c(OCC=C)c(Br)c2)cc1Br`, the outcome was inactive.

Take `CCC1COC(=O)O1` (stereo not given): the outcome was inactive.

Consider `Cc1cccc(C(=O)O)c1[N+](=O)[O-]`, for which the outcome was inactive.

For the compound `N#CCCOCCOCCC#N`, the call was inactive.

On to `CCN1CN(CC)CN(CC)C1`, for which the outcome was inactive.

Consider `C[N+](C)(C)CC(O)CCl` (stereo not given), for which the result was inactive.

As for `Cc1ccccc1N1CCN(CCc2nnc3n2CCCC3)CC1`, the call was inactive.

Regarding `NS(=O)(=O)c1cc2c(cc1Cl)NC(CC1CCCC1)NS2(=O)=O` (stereo not given), the activity change is 0.104% [at 18.6 µM].

As to `CC1=CC[C@H](CC=O)C1(C)C`, the compound was classed as inactive.

Regarding `Cc1cccc(Nc2ccncc2S(=O)(=O)NC(=O)NC(C)C)c1`, the activity change is -0.379% [at 18.6 µM].

For the compound `O=C1c2ccccc2-c2ccccc21`, the outcome was inactive.

For `NC(Cc1c[nH]c2ccccc12)C(=O)O` (stereo not given), the call was inactive.

With `CC(C)(CO)[C@@H](O)C(=O)NCCCO`, the compound was classed as inactive.

Consider `COC(/C=C(\C)CCC=C(C)C)OC`, for which the result was inactive.

Regarding `O=C(/C=C/c1ccccc1)NCCO`, the outcome was inactive.

On to `C=CCOCC(O)CCl` (stereo not given), for which the compound was called inactive.

Turning to `CC(=O)c1ccc(OCC(=O)N2CCCCC2)cc1`, the compound was called inactive.

Regarding `C=C(C)C(=O)OC1CC(C)CC(C)(C)C1` (stereo not given), the result was inactive.

With `FC(F)(F)c1ccc(Cl)cc1Cl`, the call was inactive.

Turning to `CC(=O)OC(C)c1ccccc1` (stereo not given), the compound was classed as inactive.

For `O=S1(=O)CCCC1`, the compound was classed as inactive.

Consider `CC1(N)CCC(C(C)(C)N)CC1` (stereo not given), for which the compound was classed as inactive.

Consider `C[CH2][Ge]([Cl])([CH2]C)[CH2]C`, for which the result was inactive.

`CCCCCCCCCCCCC1CO1` (stereo not given): the compound was called inactive.

For `CCN(CCO)c1cccc(C)c1`, the compound was classed as inactive.

On to `C=C[C@@H](C)CCC=C(C)C`, for which the outcome was inactive.

On to `Nc1cc(Cl)cc(S(=O)(=O)O)c1O`, for which the compound was called inactive.

`COc1ccc(NS(=O)(=O)c2ccc(N)cc2)nn1`: the activity change was -0.0484% [at 18.6 µM].
